Active and inactive are the calls of the source.

Assay [1] can be described thus: small molecules captured by biotinylated probe aFSTL3 – biochemical, small-molecule microarray, fluorescence 635/667, stem cell growth factor project, primary screen (AID 1064).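 Also: measures binding of the biotinylated anti-FSTL3 antibody to printed compounds.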 Conditions: higher = more signal.
The nature of assay [2]: binders from COS7 lysate, DM2A8 probe, primary screen, torsin A project, cell lysate, small-molecule microarray, fluorescence 635/667 (AID 1065). Particulars: higher = more signal, COS7 lysate expressing mutant human TOR1A.
Assay [3] is described as follows: small molecules captured by biotinylated probe aFGF2 – biochemical, small-molecule microarray, fluorescence 635/667, stem cell growth factor project, primary screen (AID 1067).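 Also: measures binding of biotinylated aFGF2 protein to printed compounds on slides; z-score merges feature fluorescence and signal-to-noise across triplicate slides.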 Conditions: higher = more signal.
Assay [4] can be described thus: small molecules captured by biotinylated probe aFGF10 – biochemical, small-molecule microarray, fluorescence 635/667, stem cell growth factor project, primary screen (AID 1071).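 Also: score merges 667 nm spot intensity and signal to noise from triplicate slides.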 Particulars: higher = more signal.
For assay [5], the target named is Neurogenic locus notch homolog protein 2 (Homo sapiens) (UniProt Q04721). The assay is described as follows: small molecules binding Notch2 protein – biochemical, small-molecule microarray, 635 nm fluorescence, stem cell growth factors, primary screen (AID 1073). Conditions: higher = more signal.
Assay [6] deals with Pro-neuregulin-1, membrane-bound isoform (Homo sapiens) (UniProt Q02297). The assay is described as follows: small molecules binding neuregulin-1 protein – biochemical, small-molecule microarray, fluorescence 635/667, psychiatric disease protein project, primary screen (AID 1075).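 Also: score combines 667 nm spot fluorescence with signal to noise.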 Particulars: NRG1 binding, 635 nm fluorescence, higher = more signal.
Assay [7] has as its system Neuregulin-1 EGF-like domain. The experiment in a line: small molecules binding NRG1 EGF domain – biochemical, small-molecule microarray, 635 nm fluorescence, primary screen (AID 1081).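 Also: binding of the protein to compounds printed on small-molecule microarray slides.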 Conditions: higher = more signal.
The nature of assay [8]: FRG1 expression reporter modulators in myotubes – cell-based, C2C12 myotubes, firefly/Renilla luciferase, luminescence, FRG1 inhibition for FSHD, primary screen (AID 1084). Particulars: FRG1 promoter luciferase, higher = more signal, called active from +8 up or from −8 down.
Assay [9] in a line: small molecules captured by biotinylated probe aFST – biochemical, small-molecule microarray, fluorescence 635/667, stem cell growth factor project, primary screen (AID 1086).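 Also: score merges 667 nm fluorescence with signal-to-noise of each printed compound spot.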 Particulars: higher = more signal.
A short description of assay [10]: binders of probe aHhip on microarray, primary screen, stem cell growth factor project, biochemical, small-molecule microarray, fluorescence 635/667 (AID 1087).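 Also: score merges spot fluorescence at 667nm with spot signal to noise ratio.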 Conditions: higher = more signal.
For assay [11], the system named is PRMT1 (protein arginine N-methyltransferase 1). The experiment in a line: small molecules binding arginine methyltransferase PRMT1 – biochemical, small-molecule microarray, 635 nm fluorescence, primary screen (AID 1088).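 Also: binding of Prmt1 protein to compounds spotted on small-molecule microarray slides.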 Particulars: higher = more signal.
Assay [12] in a line: growth effects on S. cerevisiae YJM789 – YJM789 clinical isolate, OD600, 24 h, basal, primary screen (AID 1089).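 Also: growth of clinical yeast isolate S. cerevisiae YJM 789 seeded 1000 cells per well; test concentration not given here.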 Particulars: higher = more signal, called active from +8 up or from −8 down.
Assay [13] is described as follows: S. pombe growth modifiers, basal conditions – strain 972, OD600, 24 h, no modulator, primary screen (AID 1090).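 Also: basal condition with compound alone and no growth modifier present; test concentration not given here.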 Particulars: S. pombe 972 growth, higher = more signal, called active from +8 up or from −8 down.
Assay [14] in a line: budding yeast growth modifiers under rapamycin – strain BY4716, OD600, 96 h, primary screen (AID 1091). Also: test concentration not given here. Conditions: S. cerevisiae BY4716 + rapamycin, higher = more signal, called active from +8 up or from −8 down.
The target in assay [15] is Torsin-1A-interacting protein 2 (Homo sapiens) (UniProt Q8NFQ8). The experiment in a line: small molecules binding lysate-expressed LULL1 – cell lysate, human LULL1 lysate, 635/667 nm fluorescence, primary screen (AID 1092).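 Also: probe is lysate of COS7 cells overexpressing human LULL1; score merges per-feature 667 nm fluorescence with signal-to-noise.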 Particulars: small-molecule microarray, hLULL1 lysate binding, 635 nm fluorescence; higher = more signal.
A short description of assay [16]: optical density change of DRC41 E. coli – strain DRC41, OD650, 24 h, E. coli filamentation project, primary screen (AID 1093).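 Also: MC1000 strain lacking acrAB efflux and sulA so SOS filamentation is blocked; test concentration not given here.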 Conditions: E. coli DRC41 growth, higher = more signal, called active from +8 up or from −8 down.
Assay [17] is described as follows: probe aLefty2 binding to arrayed compounds – biochemical, biotinylated probe, 635/667 nm fluorescence, primary screen (AID 1094).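 Also: score merges spot fluorescence near 667 nm with spot signal-to-noise ratio.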 Particulars: small-molecule microarray, higher = more signal.
Assay [18] deals with Noggin (protein binding on small-molecule microarray). The experiment in a line: small molecules binding Noggin protein – biochemical, 635/667 nm fluorescence, primary screen (AID 1095).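 Also: score merges 667 nm feature fluorescence with signal to noise over triplicate slides.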 Particulars: 635 nm fluorescence, higher = more signal.
Assay [19] addresses Neurogenic locus notch homolog protein 3 (Homo sapiens) (UniProt Q9UM47). The experiment in a line: small molecules binding NOTCH3 protein – biochemical, 635/667 nm fluorescence, primary screen (AID 1096). Particulars: small-molecule microarray, 635 nm fluorescence, higher = more signal.
Assay [20] is described as follows: probe aEGFR binding to arrayed compounds – biochemical, biotinylated probe, 635/667 nm fluorescence, primary screen (AID 1097).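 Also: probe is a biotinylated anti-EGFR antibody binding compounds printed on slides; score combines fluorescence near 667 nm and signal to noise of each spot.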 Conditions: small-molecule microarray, higher = more signal.

Sequence of Neurogenic locus notch homolog protein 3 (Homo sapiens) (Q9UM47 whole entry, looked up): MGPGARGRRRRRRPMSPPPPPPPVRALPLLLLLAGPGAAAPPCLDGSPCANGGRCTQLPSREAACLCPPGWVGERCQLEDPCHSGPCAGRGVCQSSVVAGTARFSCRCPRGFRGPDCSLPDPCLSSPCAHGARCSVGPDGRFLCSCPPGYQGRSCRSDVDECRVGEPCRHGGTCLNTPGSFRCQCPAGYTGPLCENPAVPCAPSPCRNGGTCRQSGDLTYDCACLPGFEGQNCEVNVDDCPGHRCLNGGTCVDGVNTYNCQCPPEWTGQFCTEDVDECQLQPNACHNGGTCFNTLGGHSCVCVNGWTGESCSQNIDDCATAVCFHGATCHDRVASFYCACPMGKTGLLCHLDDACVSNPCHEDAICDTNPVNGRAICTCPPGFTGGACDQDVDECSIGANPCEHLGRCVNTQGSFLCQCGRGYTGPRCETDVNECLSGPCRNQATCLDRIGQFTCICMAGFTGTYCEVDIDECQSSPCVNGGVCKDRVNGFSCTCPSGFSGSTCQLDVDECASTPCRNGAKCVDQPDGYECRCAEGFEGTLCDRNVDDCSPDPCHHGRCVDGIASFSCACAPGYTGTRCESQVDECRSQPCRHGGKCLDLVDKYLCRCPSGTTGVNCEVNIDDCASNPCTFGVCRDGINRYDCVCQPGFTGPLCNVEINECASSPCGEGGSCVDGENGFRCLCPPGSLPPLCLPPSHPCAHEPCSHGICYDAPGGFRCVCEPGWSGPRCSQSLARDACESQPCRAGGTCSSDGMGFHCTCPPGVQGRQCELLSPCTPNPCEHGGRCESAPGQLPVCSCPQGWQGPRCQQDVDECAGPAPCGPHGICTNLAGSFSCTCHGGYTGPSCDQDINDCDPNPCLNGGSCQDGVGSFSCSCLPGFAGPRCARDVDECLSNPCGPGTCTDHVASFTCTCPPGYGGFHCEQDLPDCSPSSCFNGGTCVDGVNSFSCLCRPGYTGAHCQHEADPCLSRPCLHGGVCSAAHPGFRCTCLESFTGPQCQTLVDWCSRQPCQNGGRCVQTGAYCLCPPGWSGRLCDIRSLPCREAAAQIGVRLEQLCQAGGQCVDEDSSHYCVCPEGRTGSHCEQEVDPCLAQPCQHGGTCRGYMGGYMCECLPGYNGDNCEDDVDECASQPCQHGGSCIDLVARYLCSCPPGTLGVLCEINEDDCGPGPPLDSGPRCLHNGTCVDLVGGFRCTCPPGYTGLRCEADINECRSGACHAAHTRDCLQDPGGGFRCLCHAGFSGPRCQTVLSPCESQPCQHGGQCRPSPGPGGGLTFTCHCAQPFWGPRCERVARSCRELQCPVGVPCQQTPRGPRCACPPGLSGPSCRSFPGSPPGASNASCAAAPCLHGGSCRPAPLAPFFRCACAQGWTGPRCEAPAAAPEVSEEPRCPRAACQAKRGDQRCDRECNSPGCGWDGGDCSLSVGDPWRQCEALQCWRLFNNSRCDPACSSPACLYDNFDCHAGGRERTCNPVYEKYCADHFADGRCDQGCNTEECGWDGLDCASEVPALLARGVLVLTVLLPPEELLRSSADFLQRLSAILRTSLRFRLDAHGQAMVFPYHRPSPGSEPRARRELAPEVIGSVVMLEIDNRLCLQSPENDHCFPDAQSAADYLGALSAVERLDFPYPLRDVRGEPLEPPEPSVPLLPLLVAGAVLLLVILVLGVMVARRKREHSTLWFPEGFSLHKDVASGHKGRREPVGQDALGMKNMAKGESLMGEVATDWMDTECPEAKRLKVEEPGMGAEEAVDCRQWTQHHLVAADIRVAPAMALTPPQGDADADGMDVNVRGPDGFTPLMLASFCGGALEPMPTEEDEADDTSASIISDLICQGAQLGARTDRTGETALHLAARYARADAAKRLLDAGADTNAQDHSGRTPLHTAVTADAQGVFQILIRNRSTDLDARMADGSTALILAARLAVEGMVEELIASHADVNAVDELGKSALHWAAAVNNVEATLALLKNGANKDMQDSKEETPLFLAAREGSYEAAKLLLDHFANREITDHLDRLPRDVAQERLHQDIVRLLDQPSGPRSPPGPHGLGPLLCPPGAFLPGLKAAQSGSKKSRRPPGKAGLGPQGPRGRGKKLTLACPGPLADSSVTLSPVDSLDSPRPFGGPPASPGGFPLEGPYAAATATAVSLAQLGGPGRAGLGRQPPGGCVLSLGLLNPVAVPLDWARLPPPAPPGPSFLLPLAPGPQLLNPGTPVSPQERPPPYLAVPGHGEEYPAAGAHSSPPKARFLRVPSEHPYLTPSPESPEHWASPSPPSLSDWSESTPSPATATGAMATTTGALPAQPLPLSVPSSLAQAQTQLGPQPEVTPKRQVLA
Sequence of Neurogenic locus notch homolog protein 2 (Homo sapiens) (Q04721 whole entry, looked up, canonical isoform): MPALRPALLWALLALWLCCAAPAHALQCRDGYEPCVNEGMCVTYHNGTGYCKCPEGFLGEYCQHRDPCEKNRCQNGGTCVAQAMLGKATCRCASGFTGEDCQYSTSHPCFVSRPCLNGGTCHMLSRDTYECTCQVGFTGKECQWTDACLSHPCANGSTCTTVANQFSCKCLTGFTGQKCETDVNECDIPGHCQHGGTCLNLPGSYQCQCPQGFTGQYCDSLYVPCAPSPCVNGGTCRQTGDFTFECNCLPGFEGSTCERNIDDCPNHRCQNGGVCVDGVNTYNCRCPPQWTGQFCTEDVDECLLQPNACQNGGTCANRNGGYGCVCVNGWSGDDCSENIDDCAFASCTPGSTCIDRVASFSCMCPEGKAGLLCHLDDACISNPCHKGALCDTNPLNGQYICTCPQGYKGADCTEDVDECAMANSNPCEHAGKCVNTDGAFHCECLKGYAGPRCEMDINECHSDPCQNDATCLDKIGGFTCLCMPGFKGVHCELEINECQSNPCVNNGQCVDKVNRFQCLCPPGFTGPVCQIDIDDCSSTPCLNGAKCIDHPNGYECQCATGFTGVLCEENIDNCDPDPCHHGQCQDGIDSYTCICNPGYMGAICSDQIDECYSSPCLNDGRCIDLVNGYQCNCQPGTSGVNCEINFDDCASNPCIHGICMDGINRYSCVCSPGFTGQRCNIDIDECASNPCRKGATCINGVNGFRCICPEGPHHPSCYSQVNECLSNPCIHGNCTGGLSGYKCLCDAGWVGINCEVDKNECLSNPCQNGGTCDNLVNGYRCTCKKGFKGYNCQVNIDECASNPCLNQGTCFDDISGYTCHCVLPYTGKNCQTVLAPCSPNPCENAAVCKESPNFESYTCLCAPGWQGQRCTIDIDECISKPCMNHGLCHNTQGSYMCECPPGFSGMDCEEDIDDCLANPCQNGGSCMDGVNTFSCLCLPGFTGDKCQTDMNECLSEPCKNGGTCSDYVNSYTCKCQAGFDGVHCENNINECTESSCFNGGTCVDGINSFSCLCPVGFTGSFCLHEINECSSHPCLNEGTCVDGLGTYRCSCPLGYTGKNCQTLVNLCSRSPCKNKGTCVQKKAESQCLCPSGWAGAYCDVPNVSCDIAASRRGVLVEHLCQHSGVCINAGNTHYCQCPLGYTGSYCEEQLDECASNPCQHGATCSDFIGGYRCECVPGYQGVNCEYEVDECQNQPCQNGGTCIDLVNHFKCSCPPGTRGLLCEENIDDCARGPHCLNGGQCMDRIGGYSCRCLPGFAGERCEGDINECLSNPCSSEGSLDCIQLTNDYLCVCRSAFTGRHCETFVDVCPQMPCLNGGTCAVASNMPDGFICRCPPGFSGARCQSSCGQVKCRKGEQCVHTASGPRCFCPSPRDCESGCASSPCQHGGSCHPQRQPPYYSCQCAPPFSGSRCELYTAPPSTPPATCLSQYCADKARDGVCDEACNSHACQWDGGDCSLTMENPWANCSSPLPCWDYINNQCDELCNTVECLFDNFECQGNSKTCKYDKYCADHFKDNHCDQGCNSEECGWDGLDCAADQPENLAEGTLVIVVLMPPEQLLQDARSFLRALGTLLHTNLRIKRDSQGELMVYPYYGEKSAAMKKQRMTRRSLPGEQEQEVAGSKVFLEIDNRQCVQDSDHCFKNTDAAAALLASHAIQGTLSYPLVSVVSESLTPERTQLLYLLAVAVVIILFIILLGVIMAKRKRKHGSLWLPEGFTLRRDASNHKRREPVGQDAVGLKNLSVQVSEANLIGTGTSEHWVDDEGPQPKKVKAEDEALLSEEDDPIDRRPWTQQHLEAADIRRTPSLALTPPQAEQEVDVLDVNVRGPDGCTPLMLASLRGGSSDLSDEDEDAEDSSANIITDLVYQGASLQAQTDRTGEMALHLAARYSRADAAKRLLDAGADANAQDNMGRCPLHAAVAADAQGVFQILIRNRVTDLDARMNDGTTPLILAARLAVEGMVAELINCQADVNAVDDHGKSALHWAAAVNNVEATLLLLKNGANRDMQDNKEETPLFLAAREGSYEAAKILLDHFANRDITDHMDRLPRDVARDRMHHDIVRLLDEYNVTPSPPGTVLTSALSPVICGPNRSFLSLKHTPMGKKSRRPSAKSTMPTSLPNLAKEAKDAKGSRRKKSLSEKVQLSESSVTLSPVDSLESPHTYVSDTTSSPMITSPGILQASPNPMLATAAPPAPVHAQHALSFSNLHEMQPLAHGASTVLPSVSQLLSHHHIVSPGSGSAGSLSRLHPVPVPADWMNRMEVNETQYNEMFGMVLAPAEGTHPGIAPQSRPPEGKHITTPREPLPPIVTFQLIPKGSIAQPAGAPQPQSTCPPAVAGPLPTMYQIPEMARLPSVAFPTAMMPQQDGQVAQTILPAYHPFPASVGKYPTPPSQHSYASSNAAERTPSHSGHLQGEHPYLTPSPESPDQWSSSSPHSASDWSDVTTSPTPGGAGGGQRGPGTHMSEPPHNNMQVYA

Regarding `[N-]=[N+]=NCc1ccccc1C[C@]1(C(N)=O)N=C(c2ccc(OCCCO)cc2)O[C@H]1c1ccccc1`, the composite z-score is 0.124 in [1]; 0.514 in [2]; -0.0129 in assay [3]; 0.726 in [4]; 0.639 in assay [5]; 1.89 in [6]. The composite z-score in assay [7] was 1.14; in [9] it was 1.56; in [10], -0.201; in assay [11], 1.31; in assay [15], 3.32; in assay [17], 0.158. In addition, the figures for the composite z-score in assay [18], in [19] and in assay [20] were -0.593, 0.859 and -0.02, respectively. In addition, the z-score in assay [8] was -3.9 (inactive); in assay [12], 0.458 (inactive); in [13], -1.74 (inactive); in [14], 2.34 (inactive); in assay [16] it was 1.22 (inactive).

Turning to `C=CCNC(=O)[C@H]1[C@@H]2C(=O)O[C@@H](c3ccccc3)[C@@H](c3ccccc3)N2[C@@H](c2ccc(O)cc2)[C@]12C(=O)N(C(=O)OCCOC)c1ccccc12`, the composite z-score is -0.548 in [1]; 0.267 in assay [2]; 0.0407 in [3]; 1.16 in assay [4]; 1.05 in [5]; 1.33 in assay [6]. Also, the composite z-score in assay [7] was 1.29; in assay [9] it was 0.303; in [10], -0.541; in assay [11], 1.42; in assay [15] it was 2.84; in [17] it was -0.0095. In addition, the values for the composite z-score in assay [18], in assay [19] and in [20] were 0.537, 1 and 0.0798, respectively. Moreover, the z-score in assay [8] is -1.96 (inactive); in assay [12] it was 0.734 (inactive); in [13], -0.66 (inactive); in assay [14], 2.39 (inactive); in assay [16] it was 0.507 (inactive).

For the molecule `C=CC1c2cc(O)c(OC)cc2CCN1Cc1cc2c(cc1Br)OCO2` (stereo not given), the composite z-score in [1] was 1.54; in assay [2] it was 1.07; in [3], -0.101; in assay [4], -0.15; in [5], -0.322; in assay [6], 1.19. Besides, the composite z-score was 1.22 in assay [7]; 0.221 in [9]; -0.132 in assay [10]; 1.25 in assay [11]; 2.51 in [15]; 0.386 in [17]. For the same molecule, the composite z-score in [18] was 0.289; in assay [19], 0.435; in assay [20], -0.132. For the same molecule, the z-score in [8] is -0.454 (inactive); in assay [12], -17.7 (active); in assay [13], -19.8 (active); in assay [14], -1.33 (inactive); in [16], -2 (inactive).

`NC(N)=NCCCn1cc(CNC(=O)[C@@H](N)Cc2ccccc2)nn1`: the composite z-score in assay [1] is 0.236; in assay [2], 0.236; in assay [3], 0.0263; in [4] it was -0.0436; in assay [5], -0.0857; in assay [6], 1.28. Besides, the composite z-score in [7] came out at 1.49; in assay [9], 0.044; in assay [10] it was 0.0053; in assay [11], 0.605; in [15], 1.14; in assay [17] it was 0.0616. Besides, the composite z-score in assay [18] came to 0.743; in [19], 0.179; in assay [20], 0.0221. In addition, the z-score is 1.28 (inactive) in assay [8]; 0.567 (inactive) in [12]; -0.627 (inactive) in assay [13]; -0.933 (inactive) in assay [14]; -1.08 (inactive) in assay [16].

In the case of `COC(=O)[C@H](Cc1ccccc1)N1CC(/C=C/C2CC2)=C[C@H]1[C@H](O)Cc1ccccc1`, the composite z-score is -0.284 in [1]; 0.177 in assay [2]; -0.104 in assay [3]; 0.6 in [4]; 0.34 in assay [5]; 0.821 in assay [6]. For the same molecule, the composite z-score was 1.01 in [7]; 0.101 in assay [9]; 0.0274 in [10]; 1.54 in assay [11]; 1.18 in [15]; -0.161 in [17]. Besides, the composite z-score in [18] was 0.961; in assay [19], 0.899; in [20] it was -0.0343. The z-score in assay [8] is -2.56 (inactive); in assay [12], -0.457 (inactive); in assay [13], -3.67 (inactive); in assay [14], -0.677 (inactive); in assay [16], -0.25 (inactive).

These data come from PubChem BioAssay.
